Test results taken from the supplement of paper PMC10646978.
± gives the standard deviation.

Experiments:
Settings in all cases: modulator concentration 10 µM
[1] = system: RAW-Dual (murine macrophage reporter line); assay: NF-kB reporter (SEAP) activity fold change vs agonist alone; higher = enhanced NF-kB activity
Summary of the method: (§1)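 RAW-Dual murine macrophage reporter cells were plated at 50 000 per well in 384-well plates, pin-transferred compound to 10 μM final, and pre-incubated for 1 hour at 37 °C before a PRR agonist was added and the cells incubated overnight. NF-κB activity was read from supernatant SEAP with QUANTI-Blue at 620 nm absorbance, and IRF activity from Lucia luciferase with QUANTI-Luc by luminescence. Each signal was expressed as fold change by dividing by the mean agonist-only control on the same plate. Two replicate plates were averaged, with errors obtained by propagation.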

[2] = system: RAW-Dual (murine macrophage reporter line); assay: IRF reporter (Lucia luciferase) activity fold change vs agonist alone; higher = enhanced IRF activity
Summary of the method: as §1

[3] = system: RAW-Dual (murine macrophage reporter line); assay: viability score (confluency relative to resting cells, overnight) (fraction); higher = more viable, active = viable (0.7 or more)
Summary of the method: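 Confluency was the readout: RAW-Dual macrophages were imaged with IncuCyte after an overnight exposure to compound at 10 μM final. IncuCyte software produced two masks over all imaged wells. The viability score expresses confluency against resting cells, and both masks had to exceed 70% of resting cells for a compound to meet the cutoff.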

[4] = agonist: CpG ODN 1826 0.5 ug/mL

Row | Structure (SMILES) | NF-kB reporter [1, 4] | NF-kB reporter ([1]; agonist: LPS 0.1 ug/mL) | NF-kB reporter ([1]; agonist: MPLA […]) | IRF reporter ([2]; agonist: 3'3'-cGAMP 10 ug/mL) | IRF reporter ([2]; agonist: LPS 0.1 ug/mL) | IRF reporter ([2]; agonist: MPLA […]) | viability score [3]
1 | CCCCCC(=O)NC(Oc1ccc([N+](=O)[O-])cc1)C(Cl)(Cl)Cl (centres undefined) | 0.988 ± 0.091 | 1.08 ± 0.07 | 1 ± 0.035 | 0.896 ± 0.22 | 1.06 ± 0.085 | 1.03 ± 0.069 | 1 (active)
2 | CCOC(=O)c1ccccc1-c1ccc(C=C2C(=O)NC(=O)N(c3cccc(C)c3)C2=O)o1 | 1 ± 0.18 | 0.965 ± 0.11 | 0.881 ± 0.069 | 1 ± 0.029 | 1.2 ± 0.14 | 1.09 ± 0.12 | 0.995 (active)
3 | COc1ccc(CNCCc2c[nH]c3ccccc23)c(OC)c1C | 0.258 ± 0.021 | 0.924 ± 0.076 | 2.6 ± 0.15 | 1.4 ± 0.048 | 3.32 ± 0.42 | 2.88 ± 0.25 | 0.178 (inactive)
4 | Cc1ccccc1C(=O)Nc1cc(Cl)c([N+](=O)[O-])cc1Cl | 1.05 ± 0.061 | 0.897 ± 0.078 | 0.973 ± 0.029 | 0.997 ± 0.037 | 0.996 ± 0.11 | 0.988 ± 0.21 | 0.998 (active)
5 | CCC1(c2cccc(O)c2)CCCCN(C)C1.Cl (centres undefined) | 0.894 ± 0.13 | 0.99 ± 0.054 | 1 ± 0.047 | 1.08 ± 0.088 | 0.963 ± 0.043 | 0.948 ± 0.21 | 1.01 (active)
6 | O=[N+]([O-])c1ccc(NCCc2ccccc2)c2ncccc12 | 0.971 ± 0.17 | 1.04 ± 0.086 | 1.6 ± 0.64 | 0.926 ± 0.032 | 1.25 ± 0.21 | 1.31 ± 0.2 | 0.997 (active)
7 | O=C(O)CCCc1ccc(N(CCCl)CCCl)cc1 | 1.03 ± 0.17 | 1.03 ± 0.084 | 1.11 ± 0.13 | 0.912 ± 0.027 | 1.29 ± 0.28 | 1.08 ± 0.12 | 0.994 (active)
8 | Cc1cc(N2CCNCC2)c2ccccc2n1 | 0.0643 ± 0.01 | 0.789 ± 0.062 | 0.899 ± 0.092 | 0.561 ± 0.045 | 1.15 ± 0.31 | 1.15 ± 0.16 | 0.994 (active)
9 | COC(=O)C1C2C(=O)N(c3ccccc3)C(=O)C12c1ccc(Cl)cc1 (centres undefined) | 1.1 ± 0.094 | 1.11 ± 0.09 | 1.01 ± 0.037 | 1.01 ± 0.04 | 1.03 ± 0.055 | 1.08 ± 0.11 | 1 (active)
10 | CN(C)CCC(=O)c1ccccc1 | 0.736 ± 0.06 | 0.28 ± 0.032 | 0.33 ± 0.018 | 0.155 ± 0.054 | 0.134 ± 0.0059 | 0.09 ± 0.0096 | 0.463 (inactive)
11 | CCN(CC)CCNC(=O)C(O)(c1ccccc1)c1ccccc1 | 0.873 ± 0.071 | 0.937 ± 0.066 | 0.964 ± 0.038 | 0.968 ± 0.076 | 0.991 ± 0.17 | 0.923 ± 0.23 | 0.998 (active)
12 | Cc1cccc2sc(NC(=O)c3cccn(Cc4ccc(Br)cc4)c3=O)nc12 | 1.06 ± 0.12 | 1.13 ± 0.096 | 1.02 ± 0.15 | 1.04 ± 0.052 | 1.32 ± 0.084 | 1.12 ± 0.085 | 1 (active)
13 | COc1ccc(C(CN(C)C)C2(O)CCCCC2)cc1 (centres undefined) [Prestw-1170] | 0.741 ± 0.12 | 1.17 ± 0.14 | 0.956 ± 0.074 | 0.916 ± 0.031 | 1.11 ± 0.22 | 1.37 ± 0.23 | 0.981 (active)
14 | CCNc1nc(Cl)nc(NC(C)C)n1 | 1.25 ± 0.097 | 0.873 ± 0.082 | 1.01 ± 0.094 | 1.01 ± 0.032 | 1.33 ± 0.21 | 1.49 ± 0.25 | 1.03 (active)
15 | O=C1CCC(=O)N1C1CC2CCC(C1)N2C(=O)Cc1cccc2ccccc12 (centres undefined) | 0.977 ± 0.049 | 1.12 ± 0.099 | 0.913 ± 0.11 | 1.08 ± 0.066 | 1.25 ± 0.076 | 1.16 ± 0.21 | 1.01 (active)
16 | CCC1CN2CCC1CC2C(O)c1ccnc2ccc(OC)cc12 (centres undefined) | 1.05 ± 0.25 | 1.16 ± 0.066 | 1.1 ± 0.08 | 0.565 ± 0.021 | 1.21 ± 0.17 | 1.33 ± 0.26 | 0.983 (active)
17 | O=C1NC(=O)C(=Cc2cccn2-c2ccc(Br)cc2)C(=O)N1 | 1.09 ± 0.09 | 0.758 ± 0.06 | 1.08 ± 0.04 | 0.876 ± 0.094 | 0.91 ± 0.14 | 0.844 ± 0.18 | 0.997 (active)
18 | C1=C(c2c[nH]c3ccccc23)CCNC1 | 0.448 ± 0.025 | 1.03 ± 0.069 | 0.915 ± 0.079 | 0.496 ± 0.016 | 1.15 ± 0.077 | 0.898 ± 0.087 | 0.989 (active)
19 | O=C1NC(=O)C(C(CC(=O)c2ccccc2)c2ccccc2)C(=O)N1 (centres undefined) | 1.04 ± 0.093 | 0.984 ± 0.076 | 0.93 ± 0.035 | 0.942 ± 0.12 | 1.02 ± 0.045 | 0.931 ± 0.14 | 1 (active)
20 | COc1cc2c(c(OC)c1OC)-c1ccc(OC)c(=O)cc1C(NC(C)=O)CC2 (centres undefined) | 2.37 ± 0.14 | 1.47 ± 0.092 | 2.59 ± 0.15 | 0.0948 ± 0.0032 | 1.87 ± 0.21 | 2.02 ± 0.27 | 0.673 (inactive)
21 | COCCN1C(=O)CN(C2CCN(CC(=O)N3CC(C)OC(C)C3)CC2)C1=O (centres undefined) | 0.903 ± 0.056 | 0.889 ± 0.11 | 0.997 ± 0.073 | 0.95 ± 0.13 | 0.979 ± 0.13 | 1.03 ± 0.29 | 0.977 (active)
22 | CCC1(c2c[nH]cn2)Cc2ccccc2C1.Cl | 0.752 ± 0.1 | 1.11 ± 0.082 | 0.863 ± 0.05 | 1 ± 0.05 | 1.25 ± 0.11 | 1.07 ± 0.081 | 0.976 (active)
23 | O=c1cc(CCl)occ1O | 1.18 ± 0.09 | 0.9 ± 0.09 | 1.13 ± 0.04 | 0.948 ± 0.13 | 0.876 ± 0.11 | 0.806 ± 0.26 | 0.999 (active)
24 | COc1ccc(CCNCc2ccc(OC)c(OC)c2OC)cc1OC | 1.01 ± 0.11 | 0.876 ± 0.14 | 0.942 ± 0.052 | 0.927 ± 0.16 | 1.01 ± 0.044 | 0.997 ± 0.11 | 0.998 (active)
25 | O=C1NC(=O)C(=CNc2ccccc2C(F)(F)F)C(=O)N1 | 1.13 ± 0.11 | 0.946 ± 0.11 | 1.04 ± 0.1 | 1.02 ± 0.034 | 1.21 ± 0.24 | 1.2 ± 0.2 | 1.02 (active)
26 | COc1cc2c(c(OC)c1OC)-c1ccc(O)c(=O)cc1C(NC(C)=O)CC2 (centres undefined) | 2.16 ± 0.12 | 1.27 ± 0.084 | 1.52 ± 0.16 | 0.705 ± 0.024 | 1.26 ± 0.082 | 1.08 ± 0.19 | 0.754 (active)
27 | O=C1NC(=O)N(c2ccccc2F)C(=O)C1=Cc1ccc(OCc2ccc([N+](=O)[O-])cc2)c(Cl)c1 | 0.917 ± 0.072 | 1.03 ± 0.068 | 0.894 ± 0.057 | 0.916 ± 0.049 | 1.22 ± 0.15 | 1.02 ± 0.065 | 1.01 (active)
